Assay results from PubChem BioAssay AID1986 (Sanford-Burnham Center for Chemical Genomics, 2009).
Hit rate of the full screen: of about 290,000 compounds, about 890 (0.31%) were called active. Rule as the data show it: active = inhibition mostly above about 52% (no sharp cut-off); inactive = mostly below about 76%. The list comes from a sample in which actives are over-represented; it also holds similar structures and randomly drawn compounds.

Assay: cell-free HIV fusion peptide-binding blockers – biochemical, uHTS, fluorescence dequenching, primary screen (AID 1986)
Conditions: 30 min, stronger effect = higher value
[1] = measured here: repeat confirmation average inhibition, at 18.6 µM

For `CCS(=O)(=O)C1=NN2C(=N)/C(=C\c3ccc(OC(=O)c4ccco4)cc3)C(=O)N=C2S1`, the inhibition (at 20 µM) was 39.2% (inactive).

With `CCc1nnc(NS(=O)(=O)c2ccc(NC(=S)NC(=O)/C=C/c3ccc(OC)cc3)cc2)s1` the inhibition (at 20 µM) was 34.6% (inactive).

For `CN(C)n1cnc2ccsc2c1=O`, the inhibition (at 20 µM) was 1.1% (inactive).

In the case of `COc1ccc(C2C(C(=O)N3CCN(c4ccccn4)CC3)CCC(=O)N2c2ccc(OC)cc2)cc1` (stereo not drawn), the inhibition (at 20 µM) is reported as -2.1% (inactive).

In the case of `CC(C)c1ccc(S(=O)(=O)/N=C2\C=C(NS(=O)(=O)c3ccccc3)C(=O)c3ccccc32)cc1`, the inhibition (at 20 µM) is reported as 74.7% (active).

For `COc1ccc(/C=N/N=C2/NC(=O)C(CC(=O)O)S2)cc1OCc1ccc(Cl)cc1Cl` (stereo not drawn), the inhibition (at 20 µM) was 50.6% (inactive) and the inhibition [1] was 47.2%.

With `Cn1cc(/C=C2\SC(=S)N(NC(=O)c3cccc(Cl)c3)C2=O)c2ccccc21` the inhibition (at 20 µM) was 69.3% (active).

With `O=C(CCCN1C(=O)/C(=C/c2ccco2)SC1=S)Nc1cccc(C(=O)O)c1` the inhibition (at 20 µM) was 59.9% (inactive) and the inhibition [1] was 12.3%.

With `CCCOc1cccc(C(=O)N/N=C/c2ccoc2)c1` the inhibition (at 20 µM) was 0.4% (inactive).

For `Cc1ccc(-n2nnc(-c3cc4ccccc4nc3Cl)n2)cc1`, the inhibition (at 20 µM) was 0.2% (inactive).

In the case of `Cc1cc(C)c(C)c(S(=O)(=O)N2CCNCC2)c1C`, the inhibition (at 20 µM) is reported as 0.3% (inactive).

In the case of `COc1nc2ccccc2nc1OC`, the inhibition (at 20 µM) is reported as 0.6% (inactive).

In the case of `Clc1ccccc1OCCn1nnc2ccccc21`, the inhibition (at 20 µM) is reported as -2% (inactive).

In the case of `Cc1nc(SCC(=O)N2c3ccccc3Sc3ccccc32)n[nH]1`, the inhibition (at 20 µM) is reported as -1.2% (inactive).

For `CSC1=NSC2=NC(=O)/C(=C\c3cccs3)C(=N)N12`, the inhibition (at 20 µM) was 45.4% (inactive).

In the case of `CC1=C(C#N)C(=O)NC(=O)/C1=C/c1ccc(-c2ccc(S(N)(=O)=O)cc2)o1`, the inhibition (at 20 µM) is reported as 46.5% (inactive).

For `CNc1ccc(Br)cc(C(=O)/C=C/c2cccc(Cl)c2Cl)c1=O`, the inhibition (at 20 µM) was 61.9% (inactive) and the inhibition [1] was 4.3%.

With `COc1ccccc1C(NC(C)=O)c1cc(Cl)c2cccnc2c1O` (stereo not drawn) the inhibition (at 20 µM) was -2.4% (inactive).

In the case of `COc1ccc(NC(=O)c2ccsc2NC(C)=O)cc1`, the inhibition (at 20 µM) is reported as -0.1% (inactive).

With `Cc1ccc(-c2ccc(/C=N\NC(=O)c3cc4c(ccc5ccccc54)o3)o2)cc1[N+](=O)[O-]` the inhibition (at 20 µM) was -1.4% (inactive).

For `COc1cc(CNc2ccc(S(N)(=O)=O)cc2)ccc1OCC(=O)NC1CCCCC1`, the inhibition (at 20 µM) was -1% (inactive).

In the case of `Clc1ncc(Cn2cccn2)s1`, the inhibition (at 20 µM) is reported as -0.3% (inactive).

With `N=C1/C(=C\c2coc3ccc(O)cc3c2=O)C(=O)N=C2SC=CN12` the inhibition (at 20 µM) was 150% (inactive).

In the case of `NC1=Nc2cccc3cccc1c23`, the inhibition (at 20 µM) is reported as 5.1% (inactive).

For `CC(C)NC(=O)c1ccc(CN2CCC(Cc3ccccc3)CC2)cc1`, the inhibition (at 20 µM) was -0.1% (inactive).

With `COc1cc(COCC(O)CN2CCOCC2)cc(OC)c1OC` (stereo not drawn) the inhibition (at 20 µM) was -2.1% (inactive).

In the case of `CCOc1cc(/C=N/N=C2/NC(=O)C(CC(=O)O)S2)ccc1OCc1ccccc1Cl` (stereo not drawn), the inhibition (at 20 µM) is reported as 53% (inactive) and the inhibition [1] is reported as 36.4%.

In the case of `O=C(NCc1cc([N+](=O)[O-])ccc1O)c1cccc(NS(=O)(=O)c2ccccc2)c1`, the inhibition (at 20 µM) is reported as 4% (inactive).

With `Cc1ccc(S(=O)(=O)N/N=C\c2cc([N+](=O)[O-])ccc2Cl)cc1` the inhibition (at 20 µM) was 2.5% (inactive).

With `CC(=O)Nc1sc(N/N=C/c2ccc(C)cc2)nc1-c1ccc(C)cc1` the inhibition (at 20 µM) was -3% (inactive).

With `CCOc1cc(/C=C2\C(=N)N3N=C(S(=O)(=O)CC)SC3=NC2=O)ccc1OC(=O)c1ccco1` the inhibition (at 20 µM) was 60.6% (active).

With `O=C(CCCN1C(=O)/C(=C\c2ccco2)SC1=S)Nc1ccc(O)cc1C(=O)O` the inhibition (at 20 µM) was 72% (inactive) and the inhibition [1] was 13%.

In the case of `Clc1ccc(-c2nnc(Sc3nc4ccccc4o3)c3ccccc23)cc1`, the inhibition (at 20 µM) is reported as -0.2% (inactive).

With `CN1Cc2sc(NC(=S)NC(=O)c3ccccc3)c(C#N)c2CC1(C)C` the inhibition (at 20 µM) was 70.3% (active).

In the case of `CCn1nc([N+](=O)[O-])c(C(C#N)c2nc3ccccc3n2C)c(Cl)c1=O` (stereo not drawn), the inhibition (at 20 µM) is reported as 9.2% (inactive).

In the case of `O=C(O)CCCCCN1C(=O)/C(=C\c2ccncc2)SC1=S`, the inhibition (at 20 µM) is reported as 6.4% (inactive).

For `CCS(=O)(=O)c1ccc2oc(Nc3cc(Cl)ccc3OC)nc2c1`, the inhibition (at 20 µM) was -1% (inactive).

In the case of `O=C(O)C1Nc2c(C(F)(F)F)ccc(Cl)c2C2C=CCC12` (stereo not drawn), the inhibition (at 20 µM) is reported as 37.7% (inactive).

In the case of `COc1ccc(/C=c2\s/c(=C/C(=O)c3ccc(C)cc3)[nH]c2=O)c(OC)c1`, the inhibition (at 20 µM) is reported as 47.8% (inactive).

In the case of `CCC(C)NC(=O)c1ccccc1NC(=O)COc1ccc(OC)cc1` (stereo not drawn), the inhibition (at 20 µM) is reported as 1% (inactive).

For `O=C(O)c1ccc(COc2ccccc2/C=C2\NC(=O)N(Cc3ccc(F)cc3)C2=O)cc1`, the inhibition (at 20 µM) was 37.2% (inactive).

With `O=C(O)CCCCC1CCSS1` (stereo not drawn) the inhibition (at 20 µM) was 63.2% (active).

For `CCc1ccc(N=C2NC(=O)/C(=C/c3ccc(OCC(=O)O)c(OC)c3)S2)cc1`, the inhibition (at 20 µM) was 55.1% (inactive) and the inhibition [1] was 26.6%.

With `CC(=O)Nc1ccc2c(c1)nc(CCN1CCN(C)CC1)n2C` the inhibition (at 20 µM) was -1.1% (inactive).

With `CCCCNC(=O)O/N=C(\N)CS(=O)(=O)C(C)(C)C` the inhibition (at 20 µM) was -2.3% (inactive).

For `Cc1c(C(=O)N2CCCC2)sc(NC(=O)c2cccs2)c1C#N`, the inhibition (at 20 µM) was 3.6% (inactive).

In the case of `COc1ccccc1N1C(=N)S/C(=C\c2ccc(-c3ccccc3C(=O)O)o2)C1=O`, the inhibition (at 20 µM) is reported as 54% (active).

In the case of `CCCCC/S(CC1CC1(Cl)Cl)=N\S(=O)(=O)c1ccc(C)cc1` (stereo not drawn), the inhibition (at 20 µM) is reported as 0.9% (inactive).

In the case of `Cn1c(COc2ccccc2)nnc1SCC(=O)NCc1ccccc1`, the inhibition (at 20 µM) is reported as -0.1% (inactive).

With `O=C(Nc1ccc(Cl)cc1F)C1CCN(S(=O)(=O)c2cccnc2)CC1` the inhibition (at 20 µM) was -1.9% (inactive).

With `CCN1C(=O)c2cccc3c(S(=O)(=O)Nc4ccncc4)ccc1c23` the inhibition (at 20 µM) was 3.5% (inactive).

For `Clc1ccccc1/C=N/NC1=Nc2cccc3cccc1c23`, the inhibition (at 20 µM) was 51.2% (active).

For `COc1ccccc1-n1c(C)cc(/C=C2/C(=N)N3C(=NC2=O)SN=C3S(C)(=O)=O)c1C`, the inhibition (at 20 µM) was 58.1% (inactive) and the inhibition [1] was 36.2%.

For `COc1ccc(CCC(=O)Nc2ccccc2C(F)(F)F)cc1`, the inhibition (at 20 µM) was 0% (inactive).

For `COC(=O)c1cc(N2CCN(C)CC2)nc2ccccc12`, the inhibition (at 20 µM) was 114% (active).

For `CC1(C)Cc2nc3sc4c(N5CCCC5)nnnc4c3cc2CO1`, the inhibition (at 20 µM) was 0.1% (inactive).
